The full ranking holds about 68,000 sequences; the median of “fluorescence intensity (a.u.)” is about 9,100, and the highest 2% start at about 16,000. This is one part of a sample in which the highest values are shown more often than they occur.

The target of this assay is OsWRKY34 (Oryza sativa, UniProt Q0JBA9 1-250). In words: protein-binding microarray (RPBM); PBS, 2% BSA, 51.3 ng/ul salmon testes DNA, 50 uM zinc acetate, 200 nM TF, 25 C, 1 h; high values mean tight binding. The settings on record: protein: recombinant; tags: N-terminal polyhistidine and DsRed monomer fusion (pET32a); label: CyDye5-dUTP incorporated in the synthesized complementary strand; 3' TTTTT single-stranded linker to array surface; dsDNA, one strand shown. In short, it runs like this: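 Binding signal here means per-feature fluorescence intensity in arbitrary units. The values were read on an Axon 4000B scanner after a custom Agilent array, double-stranded by primer extension with Cy5-dUTP, was incubated with 200 nM protein at 25 °C for 1 h in PBS with 2% BSA, salmon testes DNA and 50 µM zinc acetate, then washed. The proteins were transcription factors with an N-terminal polyhistidine tag and DsRed, expressed in E. coli BL21-CodonPlus and purified on Ni–NTA.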
Sequence of OsWRKY34 (Q0JBA9 entry or part of it): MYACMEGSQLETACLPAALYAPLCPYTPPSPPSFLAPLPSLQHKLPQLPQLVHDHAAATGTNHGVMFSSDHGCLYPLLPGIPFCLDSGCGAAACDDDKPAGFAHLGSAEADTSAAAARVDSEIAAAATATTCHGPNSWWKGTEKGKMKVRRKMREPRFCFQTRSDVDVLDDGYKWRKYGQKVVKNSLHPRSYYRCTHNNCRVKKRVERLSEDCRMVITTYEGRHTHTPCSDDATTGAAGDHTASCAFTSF
As to “CATCGCCCACGCCAATGTCGTCGCCGACGTCTCGCTGCCGCGGAGTCACCTAGTGCAG”, the binding signal was 8820 fluorescence intensity (a.u.). “GGGATTTGGTGGCTGCTCGCCTCTCGCGTTTCTTTTGCTGCGGAGTCACCTAGTGCAG”: the binding signal was 10200 fluorescence intensity (a.u.). As to “GGGGTTTCTCATGGGCCAACTATACATTCACACGCGGCCGCGGAGTCACCTAGTGCAG”, the binding signal is 17400 fluorescence intensity (a.u.). As to “CTCCGTTTTCACCCCTATGTATAGTTTATATGTAAATTGCCGGAGTCACCTAGTGCAG”, the binding signal was 8830 fluorescence intensity (a.u.). Under “GAGGCCGGGGTCGGGGCGAGCGAGGCGAGAGGGGAGGAGGCGGAGTCACCTAGTGCAG” stands 8910 fluorescence intensity (a.u.); under “AACTACAACTATCTTGTTTTTATTTACACGCTTTTCAAACCGGAGTCACCTAGTGCAG”, 8620 fluorescence intensity (a.u.). For “TTGACCTTTTTAAAACATTTTTGACCGTTCGTCTTATTCACGGAGTCACCTAGTGCAG” the value was 10600 fluorescence intensity (a.u.). Under “AGTTGGGCAGCAGTGGGTTGTGATATACTATGTGAATTATCGGAGTCACCTAGTGCAG” stands 9100 fluorescence intensity (a.u.); under “CTAGTGAGGGGCGGGCGGGCGGGCAAGGGGAGCGGATGGGCGGAGTCACCTAGTGCAG”, 19100 fluorescence intensity (a.u.).

Turning to “AAAACACCAAATTAGTTTTATTAAAACTAACTTTCAAATACGGAGTCACCTAGTGCAG”, the binding signal is 11900 fluorescence intensity (a.u.).

Turning to “ATTTTAATGTATGACGCCGTTGACTTTTTGTCCAACGTTTCGGAGTCACCTAGTGCAG”, the binding signal was 25600 fluorescence intensity (a.u.). Turning to “GCGTGGTTGATTTTTAGTCTTGTCGACTTCGACTTTAAGCCGGAGTCACCTAGTGCAG”, the binding signal was 9120 fluorescence intensity (a.u.). With “AGAAAAGAATCTACAGTACCCACATGGCATACTCTCTTTTCGGAGTCACCTAGTGCAG”, the binding signal was 9950 fluorescence intensity (a.u.). With “TATTGGTTTTTGTTTCTGGTGCCACGTCTGCGGCCAAAAACGGAGTCACCTAGTGCAG”, the binding signal is 9220 fluorescence intensity (a.u.). For “GACCTACGTCACCACCTTGCATGTCCCACGCGGAGCTCCACGGAGTCACCTAGTGCAG” the value was 9230 fluorescence intensity (a.u.); for “GGCGCCGTCGTCTTCTTTCCCACGCCGCCGCCGCCGTCAACGGAGTCACCTAGTGCAG”, 8600 fluorescence intensity (a.u.); for “CCGTTTCAAAATGTTTGACACCGTTGACTTTTTAGTACGTCGGAGTCACCTAGTGCAG”, 21100 fluorescence intensity (a.u.). Turning to “TTTGTTGGTTGGTTTGACCCTTCCTAATCCTACCTTTGGTCGGAGTCACCTAGTGCAG”, the binding signal is 8160 fluorescence intensity (a.u.). On to “GAGCTCGGCGAAATCGATCTGTGGGAGGGAGGGCGGCGAGCGGAGTCACCTAGTGCAG”, for which the binding signal was 9110 fluorescence intensity (a.u.). For “GACCGCTTCACCCGCCCAATCAAAACCGTCCATCCATCCCCGGAGTCACCTAGTGCAG”, the binding signal was 10300 fluorescence intensity (a.u.). Under “TGGGGTTCTTGTTTTTCTTTTCCGGGATCTTTGGGTGATGCGGAGTCACCTAGTGCAG” stands 15900 fluorescence intensity (a.u.); under “ACTGTGATACATTCTACATAATTTATTCATTTATTTGCATCGGAGTCACCTAGTGCAG”, 8900 fluorescence intensity (a.u.); under “TCCCCTCTCTGTTGTCATCGTCTTCCTTTCCTTTCCTTTCCGGAGTCACCTAGTGCAG”, 8230 fluorescence intensity (a.u.).

The values above are taken from paper PMC7819943, “Rice protein-binding microarrays: a tool to detect cis-acting elements near promoter regions in rice”.
